Measurements as given in PubChem BioAssay AID720700 (The Scripps Research Institute Molecular Screening Center, 2013).
About 3,100 (0.84%) of roughly 370,000 compounds were called active. Cut-off read from the data, not from the text of the source: active = inhibition above about 9.5%; inactive = the rest. The list comes from a sample in which actives are over-represented; it also holds similar structures and randomly drawn compounds.

These molecules were tested against 1-phosphatidylinositol 4,5-bisphosphate phosphodiesterase gamma-1 (Homo sapiens) (UniProt P19174) (assay: PLC-gamma1 enzyme inhibitors, primary screen, biochemical, fluorescence, purified enzyme (AID 720700)). Settings: purified PLC-gamma1, fluorogenic substrate, at 12.2 µM, active compounds read high.
1-phosphatidylinositol 4,5-bisphosphate phosphodiesterase gamma-1 (Homo sapiens), sequence (P19174 whole entry, looked up): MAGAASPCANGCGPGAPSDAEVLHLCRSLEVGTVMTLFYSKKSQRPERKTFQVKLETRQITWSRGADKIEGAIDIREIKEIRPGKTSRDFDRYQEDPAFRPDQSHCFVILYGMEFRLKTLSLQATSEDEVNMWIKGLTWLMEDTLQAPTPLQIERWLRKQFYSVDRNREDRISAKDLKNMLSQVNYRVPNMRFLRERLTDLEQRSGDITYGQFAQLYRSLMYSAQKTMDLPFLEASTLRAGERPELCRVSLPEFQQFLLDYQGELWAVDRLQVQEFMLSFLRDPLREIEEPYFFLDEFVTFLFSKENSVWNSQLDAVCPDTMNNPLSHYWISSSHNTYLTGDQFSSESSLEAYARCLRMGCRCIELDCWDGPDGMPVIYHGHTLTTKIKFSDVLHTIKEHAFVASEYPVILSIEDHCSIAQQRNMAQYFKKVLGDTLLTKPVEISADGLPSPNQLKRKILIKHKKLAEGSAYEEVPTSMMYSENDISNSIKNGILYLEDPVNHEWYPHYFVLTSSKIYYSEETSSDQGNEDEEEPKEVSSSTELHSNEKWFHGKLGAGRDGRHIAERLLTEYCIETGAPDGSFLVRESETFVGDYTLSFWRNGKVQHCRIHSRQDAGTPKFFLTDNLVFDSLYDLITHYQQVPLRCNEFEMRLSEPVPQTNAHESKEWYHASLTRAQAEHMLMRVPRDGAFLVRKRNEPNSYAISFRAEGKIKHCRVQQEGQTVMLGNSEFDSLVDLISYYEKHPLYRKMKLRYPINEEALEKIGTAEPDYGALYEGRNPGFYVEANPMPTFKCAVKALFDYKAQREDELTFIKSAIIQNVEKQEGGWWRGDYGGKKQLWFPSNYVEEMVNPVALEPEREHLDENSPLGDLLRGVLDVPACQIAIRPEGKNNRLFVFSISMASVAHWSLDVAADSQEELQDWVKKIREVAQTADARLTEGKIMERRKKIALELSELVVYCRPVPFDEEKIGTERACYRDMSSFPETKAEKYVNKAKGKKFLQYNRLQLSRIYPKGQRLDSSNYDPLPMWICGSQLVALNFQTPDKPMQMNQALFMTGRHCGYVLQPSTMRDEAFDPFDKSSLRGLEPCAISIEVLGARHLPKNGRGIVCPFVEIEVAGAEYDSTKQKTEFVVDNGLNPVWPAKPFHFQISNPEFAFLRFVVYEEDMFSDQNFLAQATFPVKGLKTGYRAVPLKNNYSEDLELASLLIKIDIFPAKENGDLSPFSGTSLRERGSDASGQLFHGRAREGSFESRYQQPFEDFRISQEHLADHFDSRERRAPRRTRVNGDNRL

Q: With `CCOc1ccc(-n2c(SCC(=O)Nc3cc(C)c(NC(=O)c4ccccc4)cc3OC)nnc2-c2cccc(Cl)c2)cc1` as the molecule, how does the inhibition read?
A: -13.8% (inactive)

Q: With `CN(C)S(=O)(=O)c1cccc(NC(=O)COC(=O)C2(c3ccccc3F)CCCC2)c1` as the molecule, how does the inhibition read?
A: 11.9% (active)

Q: `Cc1ccc(-n2c(SCC(=O)Nc3ccc(S(=O)(=O)Nc4nccs4)cc3)nnc2-c2ccccn2)cc1` was tested. Which inhibition did it give?
A: -1.19% (inactive)

Q: Which inhibition does the source give for `COC(=O)c1ccccc1NC(=O)CSc1n[nH]c(-c2ccncc2)n1` here?
A: 1.06% (inactive)

Q: With `COC(=O)Cc1ccc(NC(=S)NCc2ccco2)cc1` as the molecule, how does the inhibition read?
A: 2.1% (inactive)

Q: `O=C(NCc1cccs1)C1CCN(S(=O)(=O)c2ccccc2[N+](=O)[O-])CC1` was tested. Which inhibition did it give?
A: 3.22% (inactive)

Q: With `CCC(=O)Nc1nc(OC)cc(OC)n1` as the molecule, how does the inhibition read?
A: 2.37% (inactive)

Q: `Cc1cccc(NC(=O)c2ccc(COc3ccccc3[N+](=O)[O-])o2)n1` was tested. Which inhibition did it give?
A: -0.91% (inactive)

Q: With `Cc1cc(C)c(NC(=O)CN2CCCCCC2)c(C)c1` as the molecule, how does the inhibition read?
A: 4.73% (inactive)

Q: For `COc1ccc(N2CCN(CCNS(=O)(=O)c3ccc(C(C)(C)C)cc3)CC2)cc1`, which inhibition is on record?
A: -1.02% (inactive)

Q: `CCCCCCN1CCS(=O)(=O)N(Cc2ccc(C(F)(F)F)cc2)C(C(=O)OC)C1` (centres undefined) was tested. Which inhibition did it give?
A: -2.36% (inactive)

Q: Which inhibition does the source give for `O=S(=O)(Nc1ncccn1)c1ccc(NS(=O)(=O)c2cccc(Cl)c2Cl)cc1` here?
A: 4.05% (inactive)

Q: Which inhibition does the source give for `C=CCN1[C@@H](Cc2ccccc2)COc2cccc(N3CCSCC3)c2S1(=O)=O` here?
A: 1.11% (inactive)

Q: How did the inhibition turn out when `COc1ccc(S[C@]2(C(=O)N(C)C)CC(=O)N(c3ccc(OC)cc3)[C@@H]2c2ccc(OC)cc2)cc1` was run?
A: 3.67% (inactive)

Q: Which inhibition does the source give for `O=S(=O)(c1ccc(F)cc1)N1CCN(C(=S)NC2CCCC2)CC1` here?
A: 10.9% (active)

Q: How did the inhibition turn out when `CC(N=Cc1nc(-c2ccccc2)oc1O)c1ccccc1` (centres undefined) was run?
A: 14.1% (active)

Q: For `CC(=O)N1CCc2cc(S(=O)(=O)NCCC(=O)N3CCCC3)ccc21`, which inhibition is on record?
A: 1.19% (inactive)

Q: With `Cc1ccc(CSc2nnc(SCC(=O)NN=Cc3cc(Br)ccc3F)s2)cc1` as the molecule, how does the inhibition read?
A: 1.18% (inactive)

Q: With `COc1cccc(C(=O)CC(=O)C(=O)Nc2ccc([N+](=O)[O-])cc2C)c1` as the molecule, how does the inhibition read?
A: -0.82% (inactive)

Q: How did the inhibition turn out when `Cc1cc(NC(=O)c2ccccc2C)no1` was run?
A: 3.09% (inactive)

Q: `CCn1c2ccccc2c2cc(NC(=O)CSc3nnc(-c4ccccc4)n3-c3ccc(C)cc3)ccc21` was tested. Which inhibition did it give?
A: -1.61% (inactive)

Q: For `COP(=O)(O)CNC(=O)OCc1ccccc1`, which inhibition is on record?
A: 2.2% (inactive)

Q: Which inhibition does the source give for `O=c1c2ccccc2c(-c2ccccc2)nn1Cc1ccccc1` here?
A: 12.3% (active)

Q: `Cc1cccc(NC(=O)N2CCCCCC2)c1C` was tested. Which inhibition did it give?
A: 0.02% (inactive)

Q: For `COC(=O)[C@]12C[C@H](CC(=O)NCc3ccccc3)C(=O)N(CCc3ccc(OC)c(OC)c3)C1=C[C@H](C(C)(C)C)O[C@@H]2C`, which inhibition is on record?
A: 1.65% (inactive)

Q: How did the inhibition turn out when `CN(C(N)=NC(=O)/C=C/c1ccccc1)C(C#Cc1ccccc1)Cc1ccccc1` (centres undefined) was run?
A: -3.61% (inactive)

Q: `COc1ccc(C=C2CCC3C(CCCC34OCCO4)C2=O)cc1` (centres undefined) was tested. Which inhibition did it give?
A: 3.51% (inactive)

Q: For `C=CCN1C(=O)[C@@H](CC(=O)NCCCCc2ccccc2)[C@]2(C(=O)OCC)CCCCC/C=C/12`, which inhibition is on record?
A: -0.06% (inactive)

Q: `CCn1c(=O)n2n(c1=O)[C@@]1(C=C3CCCC[C@H]32)N=C(NC(=O)c2ccccc2)N(Cc2ccccc2)[C@H]1Cc1ccccc1` was tested. Which inhibition did it give?
A: -12.3% (inactive)

Q: For `CC(C)CNc1cccc2c1S(=O)(=O)N(Cc1cn(Cc3ccc(Cl)cc3)nn1)Cc1ccccc1O2`, which inhibition is on record?
A: -48.8% (inactive)

Q: How did the inhibition turn out when `O=C(NNC(=O)C1C2CCC(C2)C1C(=O)O)c1ccc(Cl)cc1` (centres undefined) was run?
A: 1.22% (inactive)

Q: With `O=C(CSc1nc2ccccc2n1Cc1ccccc1)NNC(=S)Nc1ccccc1` as the molecule, how does the inhibition read?
A: 3.11% (inactive)

Q: With `CC[C@]12c3[nH]c4ccc(Cl)cc4c3CCN1C(=O)[C@@H](CC(=O)NCCN1CCOCC1)C[C@@H]2C(=O)N1CCN(C(=O)C2CC2)CC1` as the molecule, how does the inhibition read?
A: 0.47% (inactive)

Q: With `Cc1c(C#N)c2ncn(CC#N)c(=O)c2n1-c1ccccc1` as the molecule, how does the inhibition read?
A: 9.69% (active)

Q: For `CSc1ccccc1NC(=O)c1cc(Cl)sc1Cl`, which inhibition is on record?
A: 3.13% (inactive)

Q: For `COc1ccc(/C(C)=N/N2CCOCC2)c(O)c1`, which inhibition is on record?
A: 15.9% (active)

Q: How did the inhibition turn out when `O=C(Nc1ccc(Br)cc1)C1CCC(=O)N1Cc1ccccc1Cl` (centres undefined) was run?
A: 9.91% (active)

Q: How did the inhibition turn out when `O=C(OCC#CCSc1nnc(-c2ccco2)o1)c1ccc(F)cc1` was run?
A: -0.72% (inactive)

Q: For `COC(=O)C[C@@H]1CC[C@H]2[C@@H](COc3ccc(NS(=O)(=O)CC(F)(F)F)cc3C(=O)N2C)O1`, which inhibition is on record?
A: 0.55% (inactive)

Q: How did the inhibition turn out when `O=C(CSc1nnc(-c2cccc(Cl)c2)n1Cc1ccco1)Nc1ccc(OCc2ccccc2)cc1` was run?
A: 2.27% (inactive)

Q: How did the inhibition turn out when `Cc1ccc(-n2c(SCC(=O)Nc3cccc4ccccc34)nnc2-c2ccco2)cc1` was run?
A: 0.45% (inactive)

Q: `CC(CCN1CCC(C(O)(c2ccccc2)c2ccccc2)CC1)Oc1ccc([N+](=O)[O-])cc1Cl` (centres undefined) was tested. Which inhibition did it give?
A: 6.49% (inactive)

Q: With `COC(=O)[C@@]12CCCCC3=C1N(CCC3)C(=O)[C@H]2CC(=O)NCc1cccc2ccccc12` as the molecule, how does the inhibition read?
A: 3.71% (inactive)

Q: `CCOc1ccc(S(=O)(=O)NCCC(=O)NCC2CCCO2)cc1` (centres undefined) was tested. Which inhibition did it give?
A: 2.41% (inactive)

Q: With `CCn1c(SCC(C)=O)nc2sc3c(c2c1=O)CCCC3` as the molecule, how does the inhibition read?
A: 10.1% (active)

Q: For `O=C1[C@H]2[C@@H](c3ccc(Cl)cc3)N3C(=O)N(c4cccc(F)c4)C(=O)[C@@]3(Cc3ccccc3)[C@H]2C(=O)N1C1CCCCC1`, which inhibition is on record?
A: -2.34% (inactive)

Q: Which inhibition does the source give for `C=CCN1[C@H](CC(C)C)COc2cccc(N3CCCC3)c2S1(=O)=O` here?
A: -4.7% (inactive)

Q: For `CCc1c(C)n([O-])c2c([n+]1=O)CCCCC2`, which inhibition is on record?
A: 11% (active)

Q: How did the inhibition turn out when `Cc1ccnc(SCC(=O)Nc2cccc(S(=O)(=O)N3CCOCC3)c2)n1` was run?
A: 1.32% (inactive)

Q: How did the inhibition turn out when `CCC(C)[C@@H](C(=O)OC)N(CCc1cn(Cc2ccccc2)nn1)S(=O)(=O)c1ccccc1Br` (some centres undefined) was run?
A: 2.53% (inactive)

Q: Which inhibition does the source give for `O=C(NCc1cccnc1)c1cc(C2CCCN(C(=O)CCCc3ccccc3)C2)on1` (centres undefined) here?
A: 3.28% (inactive)

Q: `O=C(CSc1nnc(-c2ccncc2)n1C1CCCCC1)Nc1ccccc1` was tested. Which inhibition did it give?
A: 10.2% (active)

Q: Which inhibition does the source give for `COC(CNC(=O)[C@H](Cc1ccccc1)NC1(C(=O)NC2CCCCC2)CCCCC1)OC` here?
A: 0.41% (inactive)

Q: Which inhibition does the source give for `Cc1cccc(C)c1NC(=O)CN1C(=O)C(C)Oc2ccccc21` (centres undefined) here?
A: 1.55% (inactive)

Q: `CN(CCO)c1cccc2c1S(=O)(=O)N(Cc1cn(Cc3ccc(C(F)(F)F)cc3)nn1)Cc1ccccc1O2` was tested. Which inhibition did it give?
A: -12.9% (inactive)

Q: With `O=C(Nc1ccc(S(=O)(=O)N2CCOCC2)cc1)c1ccc2ncsc2c1` as the molecule, how does the inhibition read?
A: -4.28% (inactive)

Q: With `O=C(CCl)NC1CCCCN(Cc2cccc(C(F)(F)F)c2)C1=O` (centres undefined) as the molecule, how does the inhibition read?
A: -1.65% (inactive)

Q: For `OC(CNCC1CCCO1)Cn1c2ccc(Br)cc2c2cc(Br)ccc21` (centres undefined), which inhibition is on record?
A: 9.98% (active)

Q: With `Cc1ccc(S(=O)(=O)N2CCCCC2)cc1NC(=O)CCNC(=O)c1ccccc1` as the molecule, how does the inhibition read?
A: 11.6% (active)

Q: For `CC(=O)C1(C(=O)Nc2nccs2)CC(c2ccccc2C(F)(F)F)=NO1` (centres undefined), which inhibition is on record?
A: -4.24% (inactive)

Q: With `COc1ccc2c(c1)CN1CN(CCc3ccccc3)S(=O)(=O)CC21` (centres undefined) as the molecule, how does the inhibition read?
A: -10.3% (inactive)

Q: Which inhibition does the source give for `C[C@H]1CCC/C=C/C(=O)c2c(O)cc(O)cc2CC(=O)O1` here?
A: -3.4% (inactive)

Q: How did the inhibition turn out when `COc1ccc(NC(=O)N2CCCC2C(=O)NCc2ccccc2Cl)cc1` (centres undefined) was run?
A: -0.63% (inactive)

Q: With `C#CCCN([C@H](C(=O)OC)C(C)C)S(=O)(=O)c1ccc(F)cc1Br` as the molecule, how does the inhibition read?
A: -1.82% (inactive)

Q: For `CCC(C)CN1C(=O)CSCC1(C)C(=O)NCc1ccccc1` (centres undefined), which inhibition is on record?
A: 3.07% (inactive)

Q: `C[C@H]1[C@H](NC(=O)c2cccc(N(C)C)c2)CC[C@@]23CCCN2C(=O)CCC[C@@H]13` was tested. Which inhibition did it give?
A: -87.5% (inactive)

Q: How did the inhibition turn out when `Cc1ccc(C)c(N2CCN(S(=O)(=O)c3c(C)[nH]c(C)c3C(=O)N3CCCC3)CC2)c1` was run?
A: 17% (active)

Q: `CCOc1ccc(CCNC(=O)COC(=O)c2c(OC)cccc2OC)cc1OCC` was tested. Which inhibition did it give?
A: 6.67% (inactive)

Q: For `O=C(NCc1cccnc1)c1cc(C2CCCCN2C(=O)CCc2ccccc2)on1` (centres undefined), which inhibition is on record?
A: 12.8% (active)

Q: How did the inhibition turn out when `CCOc1ccc(-n2c(SCC(=O)Nc3cc(C)c(NC(=O)c4ccccc4)cc3OC)nnc2-c2cccs2)cc1` was run?
A: -10.9% (inactive)

Q: `O=C(NCc1ccccc1)[C@H]1CCCN1C(=O)[C@H]1CCCN1C(=O)c1cc(F)cc(F)c1` was tested. Which inhibition did it give?
A: 0.04% (inactive)

Q: With `O=C(N1CCOCC1)N1CC[C@H]2[C@H](CCCN2Cc2ccc(F)cc2)C1` as the molecule, how does the inhibition read?
A: -1.67% (inactive)

Q: Which inhibition does the source give for `CCOC(=O)N1CCC(c2cc(=O)n(-c3ccccc3)[nH]2)CC1` here?
A: 9.95% (active)

Q: With `COc1ccccc1CCNC(=O)C1CCN(c2nc(C)cc(C)n2)CC1` as the molecule, how does the inhibition read?
A: -0.02% (inactive)

Q: Which inhibition does the source give for `CCCCOCCCNC(=O)C[C@H]1C[C@@]2(C(=O)OC)C(=C[C@H](COCc3ccccc3)O[C@@H]2C)N(Cc2cccc3ccccc23)C1=O` here?
A: 2.09% (inactive)

Q: `COc1ccc(-n2c(SCC(=O)Nc3ccccc3-c3ccccc3)nnc2-c2cccnc2)cc1` was tested. Which inhibition did it give?
A: -0.54% (inactive)

Q: Which inhibition does the source give for `COc1ccnc(NC(=S)N2CCN(c3ncc(C(F)(F)F)cc3Cl)CC2)c1` here?
A: 4.36% (inactive)

Q: For `O=C1N[C@@H](c2ccccc2)COC(=O)[C@H](Cc2ccc(F)cc2)C/C=C\C[C@@H]1CC(=O)N(CCO)Cc1ccccc1`, which inhibition is on record?
A: 9.59% (active)

Q: `O=C(NC1CCCCN(Cc2ccc(Cl)cc2)C1=O)c1ccc(Br)cc1` (centres undefined) was tested. Which inhibition did it give?
A: 3.44% (inactive)

Q: With `CN(C)S(=O)(=O)c1cccc(NC(=O)COc2ccc3ccccc3c2)c1` as the molecule, how does the inhibition read?
A: 2.81% (inactive)

Q: Which inhibition does the source give for `CCOC(=O)Nc1ccc(NC(=O)OCC)cc1` here?
A: 11.8% (active)

Q: `COc1ccc(NC(=O)CN2C(=O)C(c3ccccc3)=NC23CCCCCC3)cc1OC` was tested. Which inhibition did it give?
A: 1.88% (inactive)

Q: Which inhibition does the source give for `C[C@@H]1CN([C@H](C)CO)C(=O)CCCn2nncc2CO[C@@H]1CN(C)C(=O)OCc1ccccc1` here?
A: 5.09% (inactive)

Q: `Nn1cnnc1N/N=C/c1cc([N+](=O)[O-])c(Cl)cc1Cl` was tested. Which inhibition did it give?
A: 13.2% (active)
